Bioassay records from PubChem.
Mtb BioA inh: blocks M. tuberculosis BioA enzyme activity; purified M. tuberculosis BioA enzyme, plate reader; inhibition, % at 9.99 µM; 360,000 tested, 0.096% active; AID 602481; in the data active = inhibition above about 40%; inconclusive = no clear call, values can overlap the other calls
TcdB GH inh: TcdB glycohydrolase inhibition. P18177. TcdB glycohydrolase enzymatic assay, plate reader. inhibition, % at 9.99 µM. 350,000 tested, 0.24% active. AID 652162; in the data active = inhibition above about 10%
FadD28 binding: M. tuberculosis FadD28 bisubstrate binding inhibition. FadD28 bisubstrate probe binding, fluorescence polarization. inhibition, % at 12.5 µM. 360,000 tested, 0.22% active; in the data active = inhibition above about 8.5%, passing the limit was not always enough; inconclusive = no clear call, values can overlap the other calls
Vc quorum ag-1: quorum light induction in luxS cqsA deficient V. cholerae | activation, % at 18.7 µM | 350,000 tested, 0.16% active | V. cholerae BH1578 lux reporter, luminescence, 6 h | AID 588436; in the data active = activation mostly above about 9.7%, no sharp cut-off; inconclusive = no clear call, values can overlap the other calls; inactive = mostly below about 3.7%
Yp Topo-I inh: blocks Yersinia pestis topoisomerase I activity. Y. pestis Topo-I cleavage product accumulation, plate reader. activity, % at 10 µM. 360,000 tested, 0.064% active. AID 504884; in the data active = activity above about 50%, passing the limit was not always enough; inconclusive = no clear call, values can overlap the other calls
Vc quorum ag-2: induces V. cholerae light production without autoinducers; shares compounds with Vc quorum ag-1; V. cholerae BH1578 lux reporter, luminescence, 6 h; activation, % at 50 µM; 620 tested, under 10 active; AID 602243; call rule not given here
Numbers stand for hits; i = inactive; ? = inconclusive; nt = no result given; + = active, no number. The list is not random: actives were taken first. Their share in the collection is about 0.61%.

SMILES | Mtb BioA inh | TcdB GH inh | FadD28 binding | Vc quorum ag-1 | Yp Topo-I inh | others
CC(C)CC#Cc1ccc([C@H]2[C@@H](CO)N3C(=O)CN(C(=O)Cc4ccccc4)C[C@@H]23)cc1 | nt | i | nt | nt | nt
CC(C)CCN1CC(C(=O)N2CCN(c3ccc(F)cc3)CC2)CC1=O (stereo not given) | i | nt | i | 16.7 | i | Vc quorum ag-2=i
Cc1nnc(NC(=O)c2sc3nc(-c4cccs4)cc(C(F)(F)F)c3c2N)s1 | i | i | 9.4 | i | i
COc1ccc(S(=O)(=O)Nc2ccc(S(=O)(=O)N3CCOCC3)cc2)cc1C | i | nt | i | 17.9 | i | Vc quorum ag-2=i
COc1ccc(S(=O)(=O)N(C)C[C@@H]2OCCCC[C@@H](C)Oc3ccc(NS(=O)(=O)c4ccccc4)cc3C(=O)N([C@H](C)CO)C[C@H]2C)cc1 | i | i | nt | nt | nt
CN(c1ccccc1)c1ccc(/C=C(/CCC(=O)O)c2nc3ccccc3s2)cc1[N+](=O)[O-] | nt | i | 19 | nt | i
O=C(NCc1ccccc1F)C(=O)NCC1CCCN1S(=O)(=O)c1ccccc1 (stereo not given) | i | i | i | i | i | Vc quorum ag-2=i
COc1cc(/C=N/N2C(=O)c3ccccc3C2=O)ccc1O | i | i | i | i | i
O=C(O)[C@H]1[C@H](CO)[C@H]2Cn3c(ccc(-c4ccccc4)c3=O)[C@H]2N1CCc1ccccc1 | i | nt | nt | nt | nt
O=C(Oc1ccc2ccc(OC(=O)N3CCOCC3)cc2c1)N1CCOCC1 | i | nt | i | 16.7 | i | Vc quorum ag-2=i
Cc1onc(-c2ccccc2)c1C(=O)Nc1nc2c(s1)CCCC2 | i | nt | i | 7.6 | i | Vc quorum ag-2=i
COc1ccc(CNC(=O)c2cc(-n3cnnc3)ccc2Cl)cc1 | i | nt | i | 25.0 | i | Vc quorum ag-2=i
CCC(NC(=O)Nc1nccs1)(C(F)(F)F)C(F)(F)F | i | nt | i | 16.7 | i | Vc quorum ag-2=i
CCNC(=O)CCSc1nnc(-c2ccco2)o1 | nt | i | i | 835.0 | i | Vc quorum ag-2=i
Cc1ccccc1-n1ccnc1SCC(=O)NCC1CCCO1 (stereo not given) | i | i | i | 15.4 | i | Vc quorum ag-2=i
C[C@H](CO)N1C[C@H](C)[C@@H](CN(C)Cc2ccc(-c3ccccc3)cc2)Oc2c(NC(=O)C3CC3)cccc2C1=O | i | i | nt | nt | nt
CC(C)(C)Nc1nc(N2CCCC2)nc(N2CCCC2)n1 | i | nt | i | 17 | i
CCc1ccc(OCCNC(=O)c2cccs2)cc1 | i | nt | i | nt | i | Vc quorum ag-2=i
Fc1ccc(NCc2cn3ccccc3n2)cc1 | i | nt | i | 16.7 | i | Vc quorum ag-2=i
CCC(=O)N1CC[C@H]2[C@H](CO)Nc3ccc(-c4cccc(C#N)c4)cc3[C@H]21 | i | nt | nt | nt | nt
C[C@H](CO)N1C[C@H](C)[C@@H](CN(C)C)Oc2ccc(NC(=O)C3CC3)cc2C1=O | i | i | nt | nt | nt
COc1cc(/C=C2\C(=O)ON=C2c2ccccc2)cc(OC)c1OC | i | nt | i | + | i
CCOC(=O)c1c(NC(C)=O)sc2c1CCC(C=NCCCN(CC)CC)=C2Sc1ccccc1 | i | nt | i | 20 | i
COc1cc(/C=C/C(=O)OCC(=O)NC(=O)NC(C)C)ccc1OCC#N | i | nt | i | i | i
O=C(NC(=S)Nc1cccc(O)c1)c1cncc(Br)c1 | nt | i | i | i | i
SMILES | Mtb BioA inh | TcdB GH inh | FadD28 binding | Vc quorum ag-1 | Yp Topo-I inh | others
Cc1ccc(C)c(NC(=S)N(Cc2cccc(Br)c2)CC2CCC(C(=O)O)CC2)c1 (stereo not given) | i | i | i | i | i
COCCNC(=O)c1cnn2c1NC(c1ccco1)CC2C(F)(F)F (stereo not given) | i | nt | i | 16.7 | i | Vc quorum ag-2=i
Cc1csc(N/N=C/c2ccc(O)c([N+](=O)[O-])c2)n1 | i | nt | 9.3 | i | i
CCCCCn1c(SCC(=O)OCC)nc2cc(C(=O)N3CCC(C(N)=O)CC3)ccc2c1=O | i | nt | i | i | i | Vc quorum ag-2=i
CCCNC(=O)N(C)C[C@@H]1Oc2cc(C#Cc3ccccn3)ccc2S(=O)(=O)N([C@@H](C)CO)C[C@@H]1C | i | i | nt | nt | nt
O=c1[nH]c2ccccc2n1Cc1ccc(Cl)cc1 | i | nt | i | 16.7 | i | Vc quorum ag-2=i
Cc1ccc(-n2nnnc2SCC(=O)NCC2CCCO2)cc1C (stereo not given) | i | i | i | i | i | Vc quorum ag-2=i
COc1ccc(CCNC(=O)c2ccc(Cl)cc2Cl)cc1 | i | nt | i | 27.8 | i | Vc quorum ag-2=i
Cc1noc(C)c1S(=O)(=O)N1CCCC(C(=O)NCCC2=CCCCC2)C1 (stereo not given) | i | nt | i | 20.0 | i | Vc quorum ag-2=i
CC(=O)c1c(N2CCC(C(N)=O)CC2)nc(=S)n(-c2ccccc2)c1C | i | nt | i | i | i | Vc quorum ag-2=i
O=C(c1ccc2c(c1)N(Cc1ccccc1F)C(=O)c1ccccc1S2)N1CCOCC1 | nt | 10 | nt | nt | nt
Nc1ccc2c(c1)[nH]c(=O)c1cc(N)ccc12 | i | 21 | ? | i | i
O=C(Nc1ccc(Cl)c(Cl)c1)Nc1ccccc1C(=O)O | i | nt | i | i | i | Vc quorum ag-2=i
CCOC(=O)Cn1c2ccccc2c2nc3ccccc3nc21 | i | nt | i | i | i
CCCN1[C@@H]2Cn3c(ccc(-c4ccccc4F)c3=O)[C@H]1[C@@H](C(=O)NCCOC)[C@@H]2CO | i | i | nt | nt | nt
COc1ccc(C(CNC(=O)c2ccc(-c3cccc(C(F)(F)F)c3)o2)N2CCOCC2)cc1 (stereo not given) | i | i | i | i | i | Vc quorum ag-2=i
Cc1ccc(N2C(=O)C(CN(C)C)C2c2ccccc2)cc1 (stereo not given) | i | nt | i | 16.7 | i | Vc quorum ag-2=i
Cc1ccc(S(=O)(=O)NC[C@@H]2CC[C@@H]3[C@@H](CN3Cc3cc(-c4ccccc4)on3)O2)cc1 | nt | i | nt | nt | nt
Cc1cc(=O)[nH]c(SCC(=O)NNC(=O)Cc2ccccc2)n1 | nt | i | i | i | i
O=C(NCc1ccc2c(c1)OCO2)C1CCCN1C(=O)Nc1cccc(Cl)c1 (stereo not given) | i | nt | i | 5.6 | i | Vc quorum ag-2=i
CCOC(=O)N1CCN(C(=S)NCCOC)CC1 | i | nt | i | i | i | Vc quorum ag-2=i
Cc1noc(C)c1COc1ccc(C(=O)NCC(c2c(F)cccc2Cl)N(C)C)cc1 (stereo not given) | i | i | i | i | i | Vc quorum ag-2=i
CCOC(=O)C1CCCN(Cc2cccc(Cl)c2)C1 (stereo not given) | i | nt | i | i | i | Vc quorum ag-2=i
CCCCNC(=O)Nc1cc(C)on1 | i | nt | i | i | i | Vc quorum ag-2=i
Cc1ccccc1NC(=O)Cc1nc(COC(=O)c2ccccn2)cs1 | i | i | i | i | i | Vc quorum ag-2=i
O=c1[nH]c2cc([N+](=O)[O-])ccc2c2ccc([N+](=O)[O-])cc12 | nt | i | i | i | i
CO[C@H]1CN(C)C(=O)c2cc(NC(=O)c3cnccn3)ccc2OC[C@H](C)N(CCc2ccccc2)C[C@H]1C | i | i | nt | nt | nt
